Screen size: about 260,000 compounds; about 1,500 (0.58%) were called active. Another 5% or so got no clear call; they are omitted.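 Rule for the calls: active = inhibition above a set limit at one or more doses, reproduced on every date tested; inconclusive = results disagree between test dates, or hit never tested in dose response; inactive = the rest.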 The list is a sample of the results. Results with a measured potency or affinity are listed apart.
These compounds were tested against Virion infectivity factor (Human immunodeficiency virus type 1 group M subtype B (isolate BH10)) + Virion infectivity factor (Human immunodeficiency virus type 1 group M subtype B (isolate BRU/LAI)) + Virion infectivity factor (Human immunodeficiency virus type 1 group M subtype B (isolate PCV12)) + Virion infectivity factor (Human immunodeficiency virus type 1 group M subtype B (isolate HXB2)) + DNA dC->dU-editing enzyme APOBEC-3G (Homo sapiens) (UniProt P69720+P69721+P69722+P69723+Q9HC16) (assay: HIV-1 Vif–A3G interaction blockers – biochemical, TR-FRET, GST-Vif 1-94, biotin-A3G peptide, dose response retest, primary screen (AID 1117319;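 note: Vif residues 1-94 fused to GST binding biotinylated APOBEC3G peptide 110-148; 0% = full assay without inhibitor and 100% = GST in place of GST-Vif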)). Settings: TR-FRET GST-Vif / biotin-A3G peptide binding; hits give high values.

SMILES	inhibition
CCN(CC(=O)NC)S(=O)(=O)c1ccc(Br)cc1	0.33% (inactive)
CCc1ccccc1NC1=NCC(=O)N1Cc1ccc(OC)cc1	-4.85% (inactive)
CCCCCC(O)(c1ccc(OCC)cc1)C(CN1CCOCC1)c1ccccc1 (stereo unspecified)	-5.23% (inactive)
COc1cccc(NC(=O)CN2C(=O)COc3ccc(S(=O)(=O)N4CCC(C)CC4)cc32)c1	-1.2% (inactive)
OCCC1CN(Cc2cccc3nonc23)CCN1Cc1ccsc1 (stereo unspecified)	21.2% (inactive)
CC(C)CCNC(=O)C(c1ccco1)N(CC1CCCO1)C(=O)Cn1nnc2ccccc21 (stereo unspecified)	18.9% (inactive)
COc1ccc(CN2C=C3C(=O)C(C)(OC(=O)C4CCCC4)C(=O)C=C3C=C2c2ccsc2)cc1 (stereo unspecified)	31% (inactive)
CC1(OC(=O)C2CCCC2)C(=O)C=C2C=C(c3ccsc3)N(CCCCO)C=C2C1=O (stereo unspecified)	21.2% (inactive)
COC(=O)CCC(=O)OC1(C)C(=O)C=C2C=C(C3CC3)N(c3ccccc3)C=C2C1=O (stereo unspecified)	21.6% (inactive)
COC/C=C/C1=CC2=CC(=O)C(C)(OC(=O)c3cnc4ccccc4n3)C(=O)C2=CN1C(CO)CO (stereo unspecified)	19.5% (inactive)
CCCCC1=CC2=CC(=O)C(C)(OC(=O)CC)C(=O)C2=CN1C1CCCCC1 (stereo unspecified)	18.3% (inactive)
C=CCN1C=C2C(=O)C(C)(OC(=O)C3CCCC3)C(=O)C=C2C=C1c1ccsc1 (stereo unspecified)	22.2% (inactive)
CCOC(=O)C1=C(COC(=O)Cc2ccccc2)NC(=O)NC1C (stereo unspecified)	2.89% (inactive)
CCCS(=O)(=O)c1nc(S(=O)(=O)c2ccc(C)cc2)c(N2CCCC2)s1	-10.9% (inactive)
O=C1C2CC=CCC2C(=O)N1c1ncn[nH]1 (stereo unspecified)	0.84% (inactive)
COc1cccc(OC)c1C(=O)Nc1ccccc1NC(=O)c1c(OC)cccc1OC	-6.67% (inactive)
O=[N+]([O-])c1ccc(/C=N/n2cn[nH]c2=S)cc1	0.85% (inactive)
O=S(=O)(NC1CC1)c1ccc(S(=O)(=O)N2CCc3ccccc32)cc1	18.3% (inactive)
COc1cc2c(cc1OC)C1c3ccc(OC)c(OC)c3OCC1(O)C2 (stereo unspecified)	-4.73% (inactive)
CCN(CC(=O)Nc1ccc(OC)cc1)C(=O)c1ccc2c(=O)n3c(nc2c1)CCC3	-5.14% (inactive)
O=C1C(Cc2ccccc2)NC(=S)N1c1ccccc1 (stereo unspecified)	-3.85% (inactive)
CCOc1cccc(/C=C2\NC(=S)N(c3ccccc3)C2=O)c1O	8.76% (inactive)
CC1CNC(=S)N(c2ccc(F)cc2)C1=O (stereo unspecified)	-6.26% (inactive)

SMILES	inhibition
CN(C)/C=C1\NC(=S)N(c2ccccc2)C1=O	-8.51% (inactive)
O=C1/C(=C/c2ccco2)N=C(N2CCCCC2)N1c1ccccc1	23.7% (inactive)
O=C1/C(=C\c2cccnc2)SC(=S)N1c1ccc(F)cc1	1.49% (inactive)
Cc1ccc2c(C)c(C(=O)NCCc3ccco3)oc2c1C	-1.77% (inactive)
CN(CC(=O)Nc1ccc(Cl)c(C(F)(F)F)c1)C(=O)c1cc(=O)[nH]c2ccccc12	1.56% (inactive)
Cc1ccc(C(=O)CCC(=O)Nc2ccc(C)cn2)cc1	-9.87% (inactive)
Cc1ccnc(NC(=O)CCC(=O)N(CC(=O)NCc2ccccc2)c2ccc3c(c2)OCO3)c1	12.1% (inactive)
Cc1cc(C)nc(SCc2cc(=O)c(OC(=O)c3ccc(Cl)c([N+](=O)[O-])c3)co2)n1	31.3% (inactive)
CN(c1ccc(C(=O)Nc2ccc(Cl)cn2)cc1)S(=O)(=O)c1ccccc1	18.3% (inactive)
CN(C1=C(NC(=O)c2ccccc2)C(=O)c2ccccc2C1=O)C1CCS(=O)(=O)C1 (stereo unspecified)	23.9% (inactive)
Fc1cccc(NC(=S)N2CCCCC2)c1	1.92% (inactive)
Cc1ccc(CC(NC(=O)c2ccccc2)C(=O)N2CCCC2C(=O)O)cc1 (stereo unspecified)	-0.14% (inactive)
O=C(O/N=C1\CCS(=O)(=O)c2sccc21)C1CC1	-8.69% (inactive)
O=C1C(Cl)=C(NCCc2ccccc2)C(=O)c2ccccc21	14.2% (inactive)
Nc1c(Cl)cc2c(c1Oc1ccccc1)C(=O)c1ccccc1C2=O	7.9% (inactive)
Cc1ccc(NS(=O)(=O)c2ccc(C(=O)N3CCCC(C(F)(F)F)C3)cc2)cc1 (stereo unspecified)	-6.68% (inactive)
O=C1/C(=C/c2ccccn2)SC(=S)N1c1cccc(O)c1	1.67% (inactive)
O=C(COc1ccccc1F)Nc1ccc2[nH]c(=O)[nH]c2c1	-2.63% (inactive)
COC(=O)c1cc(NC(=O)c2cc(-c3ccc(Cl)cc3)oc2C(F)(F)F)ccc1N1CCOCC1	-11.7% (inactive)
CSCCC(NC(=O)/C(=C/c1ccco1)NC(=O)c1ccc(Br)o1)C(=O)O (stereo unspecified)	13.7% (inactive)
CC(C)C(NC(=O)/C(=C/c1ccco1)NC(=O)c1ccc(Br)o1)C(=O)O (stereo unspecified)	25.7% (inactive)
COc1cc(/C(O)=C(\C#N)c2nc3ccccc3[nH]2)cc(OC)c1OC	3.24% (inactive)
Cc1ccc(Cl)cc1N1CCN(C(=O)COc2ccc(S(=O)(=O)NC(C)C)cc2)CC1	6.57% (inactive)
